ST2 IL33 inh: IL1RL1 inhibition; inhibition, % for hits at 17 µM; AlphaLISA ST2-Fc/biotin-IL-33 interaction, 1 h; Q01638; 2.3% of 78,000 active; in the data active = inhibition above about 30%
Target sequence (Q01638 whole entry, looked up): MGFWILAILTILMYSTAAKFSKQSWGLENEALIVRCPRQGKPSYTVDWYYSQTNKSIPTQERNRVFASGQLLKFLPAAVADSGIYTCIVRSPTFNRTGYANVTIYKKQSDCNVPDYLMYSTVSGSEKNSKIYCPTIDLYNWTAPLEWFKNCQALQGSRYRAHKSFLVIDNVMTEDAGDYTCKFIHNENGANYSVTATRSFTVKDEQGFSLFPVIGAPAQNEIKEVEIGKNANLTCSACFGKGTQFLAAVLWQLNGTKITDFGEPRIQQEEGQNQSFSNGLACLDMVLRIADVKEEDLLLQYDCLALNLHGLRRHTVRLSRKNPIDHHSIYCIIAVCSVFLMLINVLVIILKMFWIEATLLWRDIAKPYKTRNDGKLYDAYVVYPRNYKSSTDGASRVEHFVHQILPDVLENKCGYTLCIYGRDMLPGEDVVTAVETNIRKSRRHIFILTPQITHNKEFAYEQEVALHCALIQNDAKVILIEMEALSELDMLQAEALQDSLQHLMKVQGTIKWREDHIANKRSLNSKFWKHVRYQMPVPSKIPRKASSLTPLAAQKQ
Hits are given with their value; 0 = inactive. This is one part of a sample in which hits are shown more often than they occur.

SMILES	ST2 IL33 inh
CCN(c1ccccc1)S(=O)(=O)c1cc([N+](=O)[O-])ccc1N	32.0%
N#C/C(=C\c1cccc(Br)c1)c1nc2ccccc2[nH]1	0
Cc1cccc(C2=N/C(=C\c3cccc(C(F)(F)F)c3)C(=O)O2)c1	32%
Nc1ncnc(Nc2ccc(Oc3ccccc3)cc2)c1[N+](=O)[O-]	0
COc1ccccc1/C=C(\C#N)c1nc(-c2cccc([N+](=O)[O-])c2)cs1	0
CN(C(=O)c1ccco1)c1ccccc1	0
CCCCc1c(C#N)c(N)nc2sc(C(=O)c3ccc([N+](=O)[O-])cc3)c(N)c12	0
O=C(c1ccccc1)N1CCN=C1SCc1cccc(Cl)c1	0
Cc1nn(-c2ccccn2)c2c1C(=O)/C(=C\Nc1ccccc1Cl)CC2	31%
O=[N+]([O-])c1ccc(/C=C/c2ccc3ccccc3n2)o1	67%
Cc1ccc(-c2[nH]c3ccccc3c2C(C[N+](=O)[O-])c2ccco2)cc1 (stereo not drawn)	0
O=C1NC2=C(C(=O)c3ccccc32)C(c2ccccc2)N1 (stereo not drawn)	0
COc1ccc(/C=C2\N=C(c3cccc([N+](=O)[O-])c3)OC2=O)cc1	0
Cc1cccc(C(=O)Nc2sc3c(c2C(=O)NCC2CCCO2)CCCC3)c1 (stereo not drawn)	0
Brc1ccc(-c2cn3ccccc3n2)s1	0
NC[C@@H]1OC(O[C@H]2[C@@H](O)[C@H](O[C@@H]3[C@@H](O)[C@H](N)C[C@H](N)[C@H]3O[C@H]3O[C@H](CO)[C@@H](O)[C@H](O)[C@H]3N)O[C@@H]2CO)[C@H](N)[C@@H](O)[C@@H]1O (stereo partly drawn)	0
CC(C)C(NS(=O)(=O)c1cccs1)C(=O)NC1CCCCCC1 (stereo not drawn)	0
CC(=O)c1cccc(NC(=O)C(Cc2ccccc2)N2C(=O)c3ccccc3C2=O)c1 (stereo not drawn)	0
CCc1nc(CN2CCCCC2c2ccc(F)cc2)no1 (stereo not drawn)	0
Cn1c(=O)cc(SCC(=O)NCc2ccccn2)c2ccc(Cl)cc21	0
CCN1Cc2nc(OC)c(CNC(=O)c3cnn4ccn(C)c34)cc2C1=O	0
CCC(Sc1nc2ccccc2o1)C(=O)Nc1ccccc1C#N (stereo not drawn)	0
COc1cc(C2C(C#N)=C(N)OC3=C2C(=O)CC(c2ccccc2)C3)ccc1OCc1ccccc1 (stereo not drawn)	37%
C=CCOc1nc2c(c(=O)n(Cc3ccc(Br)cc3)c(=O)n2C)n1C	39%
CCCOC(=O)COc1ccc2c(=O)c(-c3ccccc3OC)coc2c1	0
SMILES	ST2 IL33 inh
N#Cc1ccc(Oc2ccc(C(=O)c3ccccc3)cc2)cc1C#N	0
CC(=O)c1ccc(NC(=O)c2cc(-c3ccc4c(c3)OCO4)on2)cc1	31.0%
CN(Cc1nccs1)C(=O)c1cc(CN2CCCC(O)C2)on1 (stereo not drawn)	0
COc1cc(/C=C2\C(=O)N(c3ccc(Cl)c(C(=O)O)c3)N=C2C)c([N+](=O)[O-])cc1OC	64%
CCOC(=O)c1ccc2[nH]cc(C(=O)c3ccccc3)c(=O)c2c1	0
CN1CCC2(CC1)CN(C(=O)c1n[nH]c3ccccc13)CCCN2C	0
COc1ccc(-c2noc([C@@H]3C[C@H](NS(=O)(=O)c4cccs4)CN3C)n2)cc1	41%
O=[N+]([O-])c1cccc(C(=Nc2ccccc2)NO)c1	0
O=S(=O)(c1cccc(Cl)c1Cl)N1CCOCC1	0
CC(C)c1cc(C2CCN(Cc3ccc(-c4ccn[nH]4)o3)CC2)[nH]n1	0
CCC(C)NC(=O)C(Cc1ccc([N+](=O)[O-])cc1)N1C(=O)c2ccccc2C1=O (stereo not drawn)	0
O=[N+]([O-])c1ccc(N2CCN(CCO)CC2)cc1	0
CN1CCN(C(=O)CC[C@@H]2CNC(=O)[C@@H]3C[C@H](NC(=O)Nc4ccccc4)CN23)CC1	0
O=C1OC(Nc2cc(C(F)(F)F)ccc2Cl)c2ccccc21 (stereo not drawn)	0
CCC(C)NC(=O)CCS(=O)(=O)c1cc(Br)cc2c1N(C(C)=O)C(C)C2 (stereo not drawn)	0
Cc1ocnc1C(=O)N1CCC(N2CCCC(C(=O)N3CCOCC3)C2)CC1 (stereo not drawn)	0
CSc1nc2ccc(NC(=O)c3cc(=O)c4ccccc4o3)cc2s1	0
O=C(Nn1cnnc1)c1ccccc1Cl	56.0%
O=C(c1ccco1)N1CCN(Cc2cnn3cccnc23)CC1	0
CN1CCN(c2cc(N3CCN(CCO)CC3)ccc2[N+](=O)[O-])CC1	0
COc1cc(/C=C2\SC(=Nc3c(C)n(C)n(-c4ccccc4)c3=O)NC2=O)ccc1O	0
O=[N+]([O-])c1ccc(C2Nc3c(cccc3[N+](=O)[O-])C3C=CCC32)cc1 (stereo not drawn)	45%
O=C(Nc1ccccc1[N+](=O)[O-])c1ccc(S(=O)(=O)N2CCCCC2)cc1	35.0%
COc1ccccc1/C=C/C1=NC(=C\c2ccc(Cl)cc2Cl)/C(=O)O1	0
CCN(CC)C(=NS(=O)(=O)c1ccc(C)cc1)c1ccc(F)cc1	0
SMILES	ST2 IL33 inh
O=C(c1ccccc1F)N(c1ccc(Br)cc1)C1C=CS(=O)(=O)C1 (stereo not drawn)	0
CN(C)c1ccc(/C=C2/C(=O)c3ccc(C(=O)O)cc3C2=O)cc1	0
CCc1ccc(CNC(=O)CCc2nc(-c3ccc(C)cc3)no2)cc1	0
COc1cc2c(cc1OC)C(C(=O)Nc1ccc(C)c(F)c1)C(c1cccs1)N(C)C2=O (stereo not drawn)	0
O=C(O)CCN(CCC(=O)O)c1nnc(-c2ccccc2)o1	0
Cc1ccccc1C1=N/C(=C\c2cccc(F)c2)C(=O)O1	0
COc1cc(O)ccc1-c1nccn1CC[C@@H]1C[C@@H]2C=C[C@H]1C2	0
Cc1ccc(C(=O)N2CCc3ccccc32)o1	0
COc1ccc(C(Nc2cc(C)ccn2)c2ccc3ccc(C)nc3c2O)cc1OC (stereo not drawn)	0
COc1ccccc1/C=C1\N=C(c2cc([N+](=O)[O-])cc([N+](=O)[O-])c2)OC1=O	0
Cc1nc(CCNC(=O)c2cnn(-c3ccccn3)c2C)sc1C	0
O=[N+]([O-])c1cc(C(F)(F)F)ccc1N1CCc2ccccc21	68.0%
O=C1OC(c2ccc(-c3ccccc3)cc2)=N/C1=C\c1ccccc1	0
COc1ccc2cc3cc(C(=O)NCCCN4CCN(C)CC4)oc3nc2c1	0
Cc1c(-c2ccccc2)sc(N)c1C#N	33.0%
Clc1ccc(-c2nnc3ccc(Cl)nn23)cc1	0
O=[N+]([O-])c1cc2c(cc1C=Nc1ccc(O)c(-c3nc4ccccc4o3)c1)OCO2	35%
Cc1ccc(C(=O)c2ccccc2C(=O)O)c(C)c1	0
Fc1ccc(Nc2nc(-c3ccc(Cl)cc3)cs2)cc1	0
COc1ccc(C(=O)N2CCN=C2SCc2ccccc2Cl)c(OC)c1	0
CC(=O)NC(=O)c1cc2cc(Br)ccc2oc1=Nc1ccccc1F	0
CC(C)CNC(=O)c1ccc(NC(=O)Cc2ccc(Cl)cc2)cc1	0
Brc1ccc(-c2cc3ccccn3c2)cc1	34%
Cc1cc(Br)c(S(=O)(=O)N2CCN(c3ccccc3)CC2)cc1C	0
Cn1c(OCc2cccnc2)nc2c1c(=O)n(Cc1ccc(Cl)cc1)c(=O)n2C	0
SMILES	ST2 IL33 inh
CC(Sc1ccccc1)C(=O)NC(C)(C)C (stereo not drawn)	0
O=C(Cc1ccccc1)Nc1cccc(C(=O)O)c1	0
O=C1CCCN1CCC1CCCCN1C(=O)NCCc1ccc(F)cc1 (stereo not drawn)	0
COc1ccccc1-c1ccnc(-n2ncc(C(=O)NC(c3ccncc3)c3ccc(C)cc3)c2C)n1 (stereo not drawn)	0
COc1ccc(S(=O)(=O)Nc2cc(C)cc(C)c2)cc1	0
O=C(c1ccc2nc3ccccc3c(=O)n2c1)N1CCN(Cc2ccc3c(c2)OCO3)CC1	0
Cc1ccc(Cl)cc1NC(=O)CN1CCN(Cc2ccccc2F)S1(=O)=O	97%
CN(C)c1ccc(/C=C2\N=C(c3ccccc3)OC2=O)cc1Br	41%
Cc1cccc(N=C2NC(=O)/C(=C\c3ccco3)S2)c1	31%
